According to PubChem BioAssay (Tox21):
Several values for one entry are separate records, joined by “and”; a condition that tells them apart may be missing. Identical values can stand only once. Inconclusive results are not listed. Where a call stands in place of a potency, no number is given. A structure can be active in one record and inactive in another. Activity calls are given as the source filed them. Unless noted, calls follow the shape of the full dose curve.

Legend:
[1] = Nuclear factor erythroid 2-related factor 2/antioxidant responsive element (Nrf2/ARE) small molecule agonists: qHTS cell viability counter screen in human keratinocytes (AID 1919968; active = well fitted curve in the direction sought with a large enough effect in the repeat runs; an effect the other way counts as inactive or inconclusive; also: nearly all actives have a fitted effect of over 55% in size)
How it was run: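 HaCaT ARE reporter line, 1,500 cells/well; 5 h settle, 37 C/5% CO2; cpd in DMSO pinned; 23 h exposure; CellTiter-Fluor, 1 h; fluorescence.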

[2] = Nuclear factor erythroid 2-related factor 2/antioxidant responsive element (Nrf2/ARE) small molecule agonists: luciferase reporter gene qHTS assay in human keratinocytes (AID 1919969); also: nearly all actives have a fitted effect of over 35% in size; also: potency is read from the fitted curve at half-maximal effect
[3] = target: Gonadotropin-releasing hormone receptor (Homo sapiens) (UniProt P30968); assay: Human gonadotropin-releasing hormone receptor (GnRHR) small molecule agonists, calcium flux assay in GnRHR-HEK293 cells (AID 1920063); also: nearly all actives have a fitted effect of over 35% in size
Gonadotropin-releasing hormone receptor (Homo sapiens), sequence (P30968 whole entry, looked up): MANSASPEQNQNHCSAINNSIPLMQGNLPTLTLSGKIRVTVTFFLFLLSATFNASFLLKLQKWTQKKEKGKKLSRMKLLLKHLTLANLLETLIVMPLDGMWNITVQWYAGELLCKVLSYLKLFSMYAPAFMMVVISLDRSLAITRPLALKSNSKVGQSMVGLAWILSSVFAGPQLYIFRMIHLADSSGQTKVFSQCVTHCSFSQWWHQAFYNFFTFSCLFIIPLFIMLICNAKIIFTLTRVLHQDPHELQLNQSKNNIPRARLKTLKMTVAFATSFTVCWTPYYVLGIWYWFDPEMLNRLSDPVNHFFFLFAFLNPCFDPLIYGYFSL
How it was run: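 GnRHR-HEK293, 1500 cells/well, 18 h 37 C/5% CO2; Ca dye 1 h 37 C; cpd pinned (DMSO), agonist mode; kinetic FL 480/540, 3 min, 1 s reads; 15 conc, n=3.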

[4] = target: KiSS-1 receptor (Homo sapiens) (UniProt Q969F8); assay: Human kisspeptin (KISS1R) small molecule agonists, calcium flux assay in KISS1R-HEK293 cells (AID 1920064; active = well fitted curve in the direction sought with a large enough effect in the repeat runs; an effect the other way counts as inactive or inconclusive)
KiSS-1 receptor (Homo sapiens), sequence (Q969F8 whole entry, looked up): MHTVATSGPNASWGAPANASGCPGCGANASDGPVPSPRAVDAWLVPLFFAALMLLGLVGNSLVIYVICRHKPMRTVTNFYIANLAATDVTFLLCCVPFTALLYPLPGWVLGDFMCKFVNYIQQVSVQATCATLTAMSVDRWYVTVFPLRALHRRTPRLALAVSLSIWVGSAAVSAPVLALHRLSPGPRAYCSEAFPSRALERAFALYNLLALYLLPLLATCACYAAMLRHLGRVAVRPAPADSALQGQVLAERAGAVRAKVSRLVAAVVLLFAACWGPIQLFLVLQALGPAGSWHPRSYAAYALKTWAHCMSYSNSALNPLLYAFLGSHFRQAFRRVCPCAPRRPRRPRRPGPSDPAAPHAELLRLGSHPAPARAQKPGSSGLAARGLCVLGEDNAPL
How it was run: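 Stable human KISS1R HEK293 line; 18 h plating, 37 C/5% CO2; calcium dye 1 h 37 C; compound pin transfer; kinetic fluorescence Ex/Em 480/540, 3 min.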

[5] = G protein-coupled receptor (GPCR) small molecule agonists, calcium flux assay: HEK293 wild type cell line counter screen (AID 1920065)
How it was run: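 Kinetic fluorescence at Ex/Em 480/540, recorded every second over 3 min, served as the read-out after compound addition. Each compound was tested at 15 concentrations in triplicate on cells pre-loaded with calcium dye for 1 h.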

[6] = p53 small molecule agonists, cell-based qHTS assay with human liver microsomes: qHTS cell viability counter screen (AID 1963579); also: nearly all actives have a fitted effect of over 45% in size; also: potency is read from the fitted curve at half-maximal effect
How it was run: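 Seed p53RE-bla cells at 4,000 per well; incubate 5 h at 37 C; add compound, human liver microsomes and NADPH; incubate 16 h at 37 C; add CellTiter-Glo; after 30 min at room temperature, read luminescence.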

[7] = p53 small molecule agonists, cell-based qHTS assay with rat liver microsomes: qHTS cell viability counter screen (AID 1963580); also: nearly all actives have a fitted effect of over 45% in size
How it was run: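 Intracellular ATP, by CellTiter-Glo luminescence, defines viability. HCT-116 p53RE-bla cells, 4,000 per well, were compound-treated in the presence of rat liver microsomes and NADPH for 16 h at 37 C.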

[8] = p53 small molecule agonists, cell-based qHTS assay: qHTS cell viability counter screen (AID 1963581); also: nearly all actives have a fitted effect of over 45% in size
How it was run: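 HCT-116 p53RE-bla cells, 4,000/well, plated 5 h before compound pin transfer; 16 h at 37 C; bla substrate 2 h RT; then CellTiter-Glo, 30 min RT, luminescence.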

[9] = target: 5-hydroxytryptamine receptor 2A (Homo sapiens) (UniProt P28223); assay: 5-hydroxytryptamine receptor 2A (HTR2A) small molecule antagonists, cell-based qHTS assay (AID 1963586); also: nearly all actives have a fitted effect of over 45% in size
5-hydroxytryptamine receptor 2A (Homo sapiens), sequence (P28223 whole entry, looked up): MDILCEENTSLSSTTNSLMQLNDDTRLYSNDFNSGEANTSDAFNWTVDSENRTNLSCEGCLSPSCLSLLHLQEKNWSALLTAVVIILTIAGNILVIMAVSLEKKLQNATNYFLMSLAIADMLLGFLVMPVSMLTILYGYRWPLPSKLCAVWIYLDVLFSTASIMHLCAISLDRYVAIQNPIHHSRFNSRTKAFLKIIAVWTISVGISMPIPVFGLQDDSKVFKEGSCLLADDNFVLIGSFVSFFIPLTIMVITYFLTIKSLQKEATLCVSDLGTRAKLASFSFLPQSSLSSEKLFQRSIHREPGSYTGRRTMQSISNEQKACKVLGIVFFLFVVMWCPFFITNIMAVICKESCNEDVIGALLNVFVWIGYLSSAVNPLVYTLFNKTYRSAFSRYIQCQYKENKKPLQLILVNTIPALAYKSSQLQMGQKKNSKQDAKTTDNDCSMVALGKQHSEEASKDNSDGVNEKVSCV
How it was run: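 Antagonist-mode intracellular calcium assay: DOI (4 nM) added after 5 min compound pre-incubation at room temperature to dye-loaded HTR2A-CHO cells. Fluorescence followed for 3 min, sampled every second.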

[10] = target: 5-hydroxytryptamine receptor 2A (Homo sapiens) (UniProt P28223); assay: 5-hydroxytryptamine receptor 2A (HTR2A) small molecule agonists, cell-based qHTS assay (AID 1963587); also: nearly all actives have a fitted effect of over 30% in size
How it was run: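 Kinetic calcium-flux fluorescence (2 min, 1 sec intervals) after compound addition in agonist mode. HTR2A-CHO cells were cultured 18 h, then dye-loaded 1 h at 37 C.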

[11] = target: Muscarinic acetylcholine receptor M1 (Homo sapiens) (UniProt P11229); assay: Cholinergic receptor muscarinic 1 (CHRM1) small molecule antagonists, cell-based qHTS assay (AID 1963588); also: nearly all actives have a fitted effect of over 40% in size
Muscarinic acetylcholine receptor M1 (Homo sapiens), sequence (P11229 whole entry, looked up): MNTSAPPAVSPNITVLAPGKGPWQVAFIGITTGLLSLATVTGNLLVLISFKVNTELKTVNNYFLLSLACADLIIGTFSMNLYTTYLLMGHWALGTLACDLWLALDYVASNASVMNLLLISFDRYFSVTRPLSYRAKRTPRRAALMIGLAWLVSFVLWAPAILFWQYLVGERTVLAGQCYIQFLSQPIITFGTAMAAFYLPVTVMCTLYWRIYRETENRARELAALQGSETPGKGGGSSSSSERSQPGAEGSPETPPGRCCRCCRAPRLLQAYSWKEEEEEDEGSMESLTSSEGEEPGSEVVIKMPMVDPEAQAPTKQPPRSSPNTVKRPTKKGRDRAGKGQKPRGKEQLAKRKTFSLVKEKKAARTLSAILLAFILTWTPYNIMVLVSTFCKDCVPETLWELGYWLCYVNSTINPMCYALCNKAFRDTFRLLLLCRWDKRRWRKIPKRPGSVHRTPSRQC
How it was run: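 CHRM1-CHO calcium-flux assay, antagonist mode. Cells were seeded 18 h, dye-loaded 1 h at 37 C and given compound for 5 min at RT, then acetylcholine was added at 50nM. FDSS fluorescence was read 3 min; 15 concentrations, three runs.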

[12] = target: Muscarinic acetylcholine receptor M1 (Homo sapiens) (UniProt P11229); assay: Cholinergic receptor muscarinic 1 (CHRM1) small molecule agonists, cell-based qHTS assay (AID 1963589); also: nearly all actives have a fitted effect of over 35% in size
How it was run: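 Human M1 in stable CHO line; 18 h plating, 1 h dye load 37 C; cpd added (agonist mode); Ca2+ fluorescence kinetic read, 1 s intervals; 15 conc, 3 runs.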

[13] = cAMP Responsive Elements (CRE) small molecule agonists, cell-based qHTS assay (AID 1963590)
How it was run: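 HEK 293T CRE-bla, 2,000 cells/well, 18 h preincubation 37 C/5% CO2; cpds (DMSO) pinned, 3 h; LiveBLAzer B/G FRET substrate, 2 h RT.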

[14] = cAMP Responsive Elements (CRE) small molecule antagonists, cell-based qHTS assay (AID 1963591; active = well fitted inhibition curve with a large enough effect in the signal ratio in the repeat runs, not every such curve was filed as active; the % refers to the signal ratio)
How it was run: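 Beta-lactamase reporter read by FRET substrate (LiveBLAzer B/G) after 2 h at room temperature. CRE-bla HEK293T cells had received compound plus 0.25 uM (final) NKH477 for 3 h at 37 °C.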

[15] = target: Beta-2 adrenergic receptor (Homo sapiens) (UniProt P07550); assay: Adrenergic beta2 receptor (ADRB2) small molecule antagonists, cell-based qHTS assay (AID 1963592); also: series mostly up to about 92 µM; nearly all actives have a fitted effect of over 50% in size
Beta-2 adrenergic receptor (Homo sapiens), sequence (P07550 whole entry, looked up): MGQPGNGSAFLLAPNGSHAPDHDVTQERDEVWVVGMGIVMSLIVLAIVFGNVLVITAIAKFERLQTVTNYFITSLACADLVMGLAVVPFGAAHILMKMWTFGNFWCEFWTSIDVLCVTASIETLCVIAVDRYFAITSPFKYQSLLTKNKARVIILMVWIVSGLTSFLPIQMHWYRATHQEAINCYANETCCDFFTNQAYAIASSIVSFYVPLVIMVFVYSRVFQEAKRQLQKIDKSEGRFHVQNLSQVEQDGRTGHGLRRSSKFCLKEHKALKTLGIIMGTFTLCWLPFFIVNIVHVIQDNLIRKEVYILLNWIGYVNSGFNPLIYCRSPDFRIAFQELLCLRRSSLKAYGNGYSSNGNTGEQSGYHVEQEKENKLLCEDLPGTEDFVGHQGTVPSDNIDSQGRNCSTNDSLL
How it was run: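 Cells (CHO, stable ADRB2 overexpression) incubated 18-20hr at 37C; compounds added from DMSO; agonist mix (1nM isoproterenol, 100uM IBMX, 25uM Ro-20-1724) added; 0.5hr RT; d2-cAMP and anti-cAMP-cryptate added; 1hr RT; 665/615 nm read.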

[16] = target: D(2) dopamine receptor (Homo sapiens) (UniProt P14416); assay: Dopamine D2 receptor (DRD2) small molecule agonists, cell-based qHTS assay (AID 1963594); also: nearly all actives have a fitted effect of over 35% in size
D(2) dopamine receptor (Homo sapiens), sequence (P14416 whole entry, looked up): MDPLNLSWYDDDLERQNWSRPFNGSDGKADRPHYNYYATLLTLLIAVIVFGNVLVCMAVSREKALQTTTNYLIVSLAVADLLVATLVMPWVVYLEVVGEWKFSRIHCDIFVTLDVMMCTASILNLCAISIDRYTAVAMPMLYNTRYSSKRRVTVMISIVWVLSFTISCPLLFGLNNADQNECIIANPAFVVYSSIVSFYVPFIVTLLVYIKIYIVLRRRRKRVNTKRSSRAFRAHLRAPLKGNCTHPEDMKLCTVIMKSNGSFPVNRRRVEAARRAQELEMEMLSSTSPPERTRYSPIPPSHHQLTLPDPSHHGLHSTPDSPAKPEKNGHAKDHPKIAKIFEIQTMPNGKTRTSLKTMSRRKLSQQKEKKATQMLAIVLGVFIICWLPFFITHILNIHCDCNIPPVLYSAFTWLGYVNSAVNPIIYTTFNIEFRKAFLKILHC
How it was run: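 cAMP accumulation in DRD2-HEK293 cells measured by HTRF after 1 h detection; compounds added 10 min before NKH477 (200nM […]) forskolin-analogue stimulation, 30 min at room temperature, with Ro20-1724 present at 0.1 mM final.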

[17] = target: D(2) dopamine receptor (Homo sapiens) (UniProt P14416); assay: Dopamine D2 receptor (DRD2) small molecule antagonists, cell-based qHTS assay (AID 1963595; active = well fitted inhibition curve with a large enough effect in the signal ratio in the repeat runs, with a control signal flat; the % refers to the signal ratio)
How it was run: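 HEK293 cells stably expressing DRD2 were preincubated with 0.1 mM Ro20-1724, then with compound for 10 min at room temperature. Cells were stimulated with 200 nM NKH477 plus 12 nM quinpirole for 30 min, and cAMP was read by HTRF.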

[18] = target: Beta-2 adrenergic receptor (Homo sapiens) (UniProt P07550); assay: Adrenergic beta2 receptor (ADRB2) small molecule agonists, cell-based qHTS assay (AID 1963593);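 also: CHO cells stably overexpressing human ADRB2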
How it was run: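 CHO cells stably over-expressing ADRB2 were plated overnight at 37C, then dosed with compounds plus a stimulation mix containing 100uM IBMX and 25uM Ro-20-1724 for 0.5hr at room temperature. cAMP was measured by HTRF competition, 1hr.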

[19] = p53 small molecule agonists, cell-based qHTS assay with rat liver microsomes (AID 1963578)
How it was run: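 Fluorescence from a beta-lactamase reporter under a p53 response element was measured after cells had been incubated 16 h at 37 C with test compound and rat liver microsomes plus NADPH (0.5 mg/mL final each).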

NC=O
Potency [1]: inactive | Potency [2]: inactive | Potency [3]: inactive | Potency [4]: inactive | Potency [5]: inactive | Potency [6]: inactive | Potency [7]: inactive | Potency [8]: inactive | Potency [9]: inactive | Potency [10]: inactive | Potency [11]: inactive | Potency [12]: inactive | Potency [13]: inactive | Potency [14]: inactive | Potency [15]: inactive | Potency [16]: inactive | Potency [17]: inactive

CC[N+](CC)(CC(=O)Nc1c(C)cccc1C)Cc1ccccc1
Potency [1]: inactive | Potency [2]: inactive | Potency [3]: inactive | Potency [4]: inactive | Potency [5]: inactive | Potency [6]: inactive | Potency [7]: inactive | Potency [8]: inactive | Potency [9]: inactive | Potency [10]: inactive | Potency [12]: inactive | Potency [13]: inactive | Potency [14]: inactive | Potency [15]: inactive | Potency [18]: inactive | Potency [17]: inactive

N=C(N)c1ccc(OCCCCCOc2ccc(C(=N)N)cc2)cc1
Potency [1]: inactive | Potency [2]: inactive | Potency [3]: inactive | Potency [4]: inactive | Potency [5]: inactive | Potency [6]: inactive | Potency [7]: inactive | Potency [8]: inactive | Potency [13]: inactive | Potency [15]: inactive | Potency [18]: inactive | Potency [16]: inactive | Potency [17]: inactive

CCCOC(=O)c1cc(O)c(O)c(O)c1
Potency [1]: inactive | Potency [2]: inactive | Potency [3]: inactive | Potency [4]: inactive | Potency [5]: inactive | Potency [19]: inactive | Potency [7]: inactive | Potency [9]: inactive | Potency [10]: inactive | Potency [11]: inactive | Potency [12]: inactive | Potency [14]: inactive | Potency [15]: inactive | Potency [18]: inactive | Potency [16]: inactive | Potency [17]: inactive

COc1ccc(CN(CCN(C)C)c2ccccn2)cc1
Potency [1]: inactive | Potency [2]: inactive | Potency [3]: inactive | Potency [4]: inactive | Potency [5]: inactive | Potency [6]: inactive | Potency [7]: inactive | Potency [8]: inactive | Potency [13]: inactive | Potency [15]: inactive | Potency [18]: inactive | Potency [16]: inactive | Potency [17]: inactive

OC1C(O)C(O)C(O)C(O)C1O (stereo not drawn)
Potency [1]: inactive | Potency [2]: inactive | Potency [3]: inactive | Potency [4]: inactive | Potency [5]: inactive | Potency [6]: inactive | Potency [7]: inactive | Potency [8]: inactive | Potency [9]: inactive | Potency [10]: inactive | Potency [11]: inactive | Potency [12]: inactive | Potency [13]: inactive | Potency [14]: inactive | Potency [15]: inactive | Potency [16]: inactive

O=C(Oc1ccccc1)c1ccccc1O
Potency [1]: inactive | Potency [2]: inactive and 68.6 µM (active) | Potency [3]: inactive | Potency [4]: inactive | Potency [5]: inactive | Potency [6]: inactive and 40.8 µM (active) | Potency [7]: inactive | Potency [8]: inactive | Potency [9]: inactive | Potency [10]: inactive | Potency [11]: inactive | Potency [12]: inactive | Potency [13]: inactive | Potency [14]: inactive | Potency [15]: inactive | Potency [18]: inactive | Potency [17]: inactive
